Screens as filed in PubChem BioAssay.
JMJD2A Tudor: blocks the human JMJD2A Tudor domain; AID 504339; O75164; Potency, µM (doses to about 114 µM), for the others: top-dose activity change, negative = inhibition, actives largely listed as inhibitors; actives 4.4% (n = 390,000); AlphaScreen JMJD2A-Tudor / H3K4me3 peptide binding; note: % is set by controls: 0 for no effect and ±100 for the full control effect; nearly all actives have a fitted effect of over 50% in size
Target sequence (O75164 whole entry, looked up, the tested form may be a part): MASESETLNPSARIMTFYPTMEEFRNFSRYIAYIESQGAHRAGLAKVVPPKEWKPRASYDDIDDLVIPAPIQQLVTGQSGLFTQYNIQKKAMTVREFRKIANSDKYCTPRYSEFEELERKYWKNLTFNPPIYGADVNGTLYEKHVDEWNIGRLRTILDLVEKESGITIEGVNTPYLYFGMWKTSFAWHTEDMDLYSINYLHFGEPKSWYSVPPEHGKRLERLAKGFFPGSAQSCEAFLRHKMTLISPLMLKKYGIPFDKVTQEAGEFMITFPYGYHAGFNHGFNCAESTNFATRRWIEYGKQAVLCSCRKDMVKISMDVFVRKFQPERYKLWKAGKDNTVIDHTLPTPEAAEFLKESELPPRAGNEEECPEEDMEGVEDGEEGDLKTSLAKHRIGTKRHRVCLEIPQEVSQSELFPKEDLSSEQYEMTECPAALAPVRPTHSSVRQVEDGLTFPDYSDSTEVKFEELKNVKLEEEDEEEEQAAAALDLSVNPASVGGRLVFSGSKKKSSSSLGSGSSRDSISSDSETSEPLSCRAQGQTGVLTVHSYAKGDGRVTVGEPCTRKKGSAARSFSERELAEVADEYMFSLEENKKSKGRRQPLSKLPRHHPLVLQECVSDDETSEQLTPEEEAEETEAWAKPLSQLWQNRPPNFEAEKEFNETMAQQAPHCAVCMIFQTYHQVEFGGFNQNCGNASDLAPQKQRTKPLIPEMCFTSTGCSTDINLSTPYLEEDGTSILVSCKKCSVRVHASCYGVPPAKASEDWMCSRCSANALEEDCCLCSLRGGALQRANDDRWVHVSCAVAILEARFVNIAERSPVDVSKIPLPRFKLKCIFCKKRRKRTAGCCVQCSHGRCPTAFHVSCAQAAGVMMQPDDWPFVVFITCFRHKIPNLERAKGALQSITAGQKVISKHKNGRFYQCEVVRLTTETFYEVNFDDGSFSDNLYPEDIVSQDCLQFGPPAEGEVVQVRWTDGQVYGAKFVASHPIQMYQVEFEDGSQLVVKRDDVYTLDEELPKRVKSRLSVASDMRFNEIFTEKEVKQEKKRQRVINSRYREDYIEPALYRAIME
Sfp PPTase inh: Sfp phosphopantetheinyl transferase inhibition. Biochemical Sfp PPTase activity, qHTS. Potency, µM, without a hit: largest response in the series, negative = inhibition, most hits filed as inhibitors. actives 3.5% (n = 310,000);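 note: the enzyme is Sfp with the accession as filed and its product quenches rhodamine fluorescence; 0% = enzyme reaction without inhibitor and -100% = no enzyme wells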
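With Hepes-Na pH 7.6 buffer containing 10 mM MgCl2, Sfp (15 nM) modified BHQ-2-YbbR (12.5 uM) using rhodamine-CoA (5 uM). Two reads 30 minutes apart at 525/598 nm yielded each well's rate.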
G9a block: blocks human histone lysine methyltransferase G9a. Potency, µM (series often up to 102 µM), inactives show at the highest dose activity, negative = inhibition, hits mostly inhibitors. G9a H3K9 monomethylation, AlphaScreen, 2 h. AID 504332. actives 8.8% (n = 350,000). Q96KQ7; note: % is set by controls: 0 for no effect and ±100 for the full control effect; nearly all actives have a fitted effect of over 75% in size
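Step 1: enzyme (final 20 nM) with compound, 15 min RT. Step 2: substrate peptide 500 nM and SAM 20 uM, 2 h RT. Step 3: anti-H3K9me1 antibody and AlphaScreen beads, 10 min, then plate read.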
BAZ2B block: blocks human BAZ2B; Q9UIF8; actives 4.4% (n = 360,000); AlphaScreen BAZ2B-H3K14Ac peptide displacement; Potency, µM (highest dose often 114 µM), for the others: top-dose activity change, negative = inhibition, actives largely listed as inhibitors; note: % is set by controls: 0 for no effect and ±100 for the full control effect; nearly all actives have a fitted effect of over 60% in size
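AlphaScreen displacement of biotin-H3(5-23)K14Ac peptide (50 nM final) from BAZ2B (50 nM final) in PBS pH 7.4, 0.01% Tween-20; complex preformed 30 min RT, then compounds (top 110 uM) 30 min RT, beads 20 min dark.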
12-LOX inh: inhibitors of human 12S-lipoxygenase ALOX12; P18054; purified 12hLO, xylenol orange hydroperoxide absorbance; Potency, µM (series often up to 108 µM), inactives show at the top dose activity change, negative = inhibition, most hits filed as inhibitors; actives 1.1% (n = 580,000); note: % is set by controls: 0 for no effect and ±100 for the full control effect
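Purified human 12hLO at 150 nM in 25 mM Hepes, 0.01% Triton X-100, pH 7.0, preincubated 15 min at room temperature with compound. Reaction started with 40 uM arachidonic acid, 30 min at room temperature. Hydroperoxide measured by Fe-xylenol orange, 573/405 nm absorbance ratio.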
HP1b chromo inh: blocks HP1-beta chromodomain binding to methylated histone tails. P83916. AlphaScreen HP1-beta / biotin-H3K9me3 peptide binding. Potency, µM (highest dose often 114 µM), without a hit: top-dose activity change, negative = inhibition, hits mostly inhibitors. actives 0.56% (n = 390,000). AID 540317; note: nearly all actives have a fitted effect of over 70% in size
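Compound inhibition of the preformed complex between 50 nM HP1-beta and 50 nM biotinylated H3K9me3 peptide was read by AlphaScreen. Buffer was PBS pH 7.4 with 0.01% Tween-20. Incubations ran 30 min at room temperature, with 10 ug/mL donor/acceptor beads.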
Starred values were filed as active, the others as inactive; ? = inconclusive; nt = no result shown; ! = not active in a repeat; [ ] = remark or other dose. Shown are actives, neighbours in structure and some others; about 8.7% of the full set was active somewhere. Calls come from the whole dose curve; as a rule, active = well fitted curve in the direction sought with a large enough effect; inconclusive = small, poorly fitted or top-dose-only effect, or another doubt; inactive = no such curve, though single readings can be large; an effect the other way counts as inactive or inconclusive. Potency is the fitted concentration of half-maximal effect.

SMILES	JMJD2A Tudor	Sfp PPTase inh	G9a block	BAZ2B block	12-LOX inh	HP1b chromo inh
N#C/C(=C/c1ccc(OCc2ccc(C(=O)O)cc2)c(Br)c1)c1cccc(F)c1	56µM*	-10%	-51%	?	-29%	5%
COc1ccc(C(=O)c2sc3nc(-c4ccccc4)ccc3c2N)cc1OC	-35%	-3%	?	-24%	1%	35%
CC(C)Sc1nc(N2CCCC2)c2c(c1C#N)CC(C)(C)OC2	11%	-22%	5%[59 µM]	-5%	-13%	76%
O=C(c1cccc(Cl)c1)N1CCC2(CC1)NC(=O)N(c1ccccc1Cl)N2	nt	nt	nt	nt	1.6µM*	nt
CCc1ccc(C(C)NC(=O)c2cccs2)cc1 (configuration not stated)	-7%	nt	nt	nt	0%	-3%
Cc1[nH]n(-c2ccccc2)c(=O)c1C(c1ccc(C(=O)O)cc1)c1c(C)[nH]n(-c2ccccc2)c1=O	-29%	-1%	-25%[59 µM]	-17%	-3%	-1%
COc1cccc(C2C3=C(N=C4SCC(=O)N42)c2ccccc2CC3)c1OC (configuration not stated)	-27%	-3%	-27%[12.7 µM]	-39%	-4%	7%
COc1cc(/C=C/C2=NC(=O)C(C)(C)O2)ccc1O	-14%	6%	?	-5%	nt	22%
O=Cc1ccc(-c2ccc([N+](=O)[O-])cc2Cl)o1	?	-27%	35µM*	?	1%	-15%
O=C(O)CN1C(=O)/C(=C\c2cc(Br)ccc2OCc2ccc([N+](=O)[O-])cc2)SC1=S	56µM*	?	20µM*	45µM*	8.9µM*	-38%
CN(C)C1CCCN(C(=O)c2ccc(CN3CCCC3)o2)CC1 (configuration not stated)	nt	nt	nt	nt	6%	nt
Cc1ccc(NC(=S)N/C(=N/S(=O)(=O)c2ccccc2)c2ccccc2)cc1	-30%	?	13µM*	-31%	35µM*!	-24%
COc1ccc(-c2[nH]nc3ncc(C(=O)N4CCC(c5ccccc5)CC4)nc23)c(C)c1	nt	nt	nt	nt	12%[176 µM]	nt
Cc1nc2ccccc2c(=O)n1/N=C/c1ccc2ccccc2c1O	?	3%	28µM*	?	-19%	12%
CCN(CC)CCN1C(=O)C(O)=C(C(=O)c2sc(C)nc2C)C1c1cccnc1 (configuration not stated)	-18%	2%	-28%[12.7 µM]	1%	0%	7%
CCC(=O)Oc1c(Sc2ccc(Cl)cc2)c(C)nn1-c1ccccc1	-22%	nt	2.8µM*	1%	16µM*	30%
COc1ccc(CNc2nc(-c3ccccc3)nn2C(=O)c2ccc(C)cc2)cc1	nt	nt	nt	nt	17%	nt
Cc1ccc(S(=O)(=O)NCC(c2ccco2)N2CCc3ccccc32)cc1 (configuration not stated)	?	nt	40µM*	?	-13%	10%
O=C(CN1CCN(c2ccccn2)CC1)Nc1cccc(F)c1	-12%	12%	4%	4%	1%	55%
CCCCNC(=O)CC1S/C(=N/N=C/c2ccc(OC)cc2)NC1=O (configuration not stated)	8%	11%	-5%	-2%	-4%	35%
CCOC(=O)c1sc2nc3n(c(=O)c2c1C)CCC(C)CC3 (configuration not stated)	-13%	22µM*	10µM*	11%	?	-10%
COc1ccc(/C=C(\C#N)c2nc3ccccc3[nH]2)cc1I	nt	nt	nt	nt	6.3µM*	nt
CCOc1ccc(NCc2nc3ccccc3n2CCOc2ccc(C)cc2)cc1	11µM*	nt	14µM*	13µM*	0%	?
O=[N+]([O-])c1cccnc1N1CCCCC1	?	16%	6%	-28%	0%	-10%
COc1ccccc1N1CCN(CCCn2c(=S)[nH]c3ccccc3c2=O)CC1	-36%	9%	-10%	?	0%	26%
SMILES	JMJD2A Tudor	Sfp PPTase inh	G9a block	BAZ2B block	12-LOX inh	HP1b chromo inh
COC(=O)N/N=C/c1c[nH]c2ccccc12	9%	10%	10%[59 µM]	7%	32%	37%
CCOc1ccc(C(=O)Nc2ccccc2NC(C)=O)cc1OCC	-15%	-2%	-2%	-3%	29%	21%
COC(=O)CC1Oc2ccc(C)cc2NC1=O (configuration not stated)	-13%	-4%	4%	10%	239%	38%
O=C(c1ccco1)N1CCN(Cc2ccccc2F)CC1	28µM*	-30%	28µM*	?	-37%	?
CN(c1ccccc1)c1nc(N)c([N+](=O)[O-])c(Nc2ccccc2F)n1	-28%	4%	-4%[2.33 µM]	6%	4%	1%
Cc1ccc(NC(=O)c2cc(-c3cccs3)nc3ccccc23)nc1	11%	-12%	40µM*	-18%	?	63%
NS(=O)(=O)c1ccc(CCNCC(=O)N2CCC(Cc3ccccc3)CC2)cc1	-35%[11.4 µM]	?	nt	56µM*	-22%	-12%
O=C(CCC(=O)c1ccc(Cl)cc1)OCC(=O)c1ccc([N+](=O)[O-])cc1	nt	nt	nt	nt	-19%	nt
CCN(CC)Cc1cnc2c(C(=O)NC3CCNCC3)cnn2c1	nt	nt	nt	nt	-14%	nt
CS(=O)(=O)Nc1cccc(-c2ccc3ncnc(Nc4ccc(F)cc4)c3c2)c1	nt	2%	nt	nt	18µM*	nt
Cc1c(F)cccc1NC(=O)c1nn(C)c(=O)c2ccccc12	nt	nt	nt	nt	11%	nt
O=C(Cn1ncc2c1-c1ccccc1OC2)N1CCN(c2cccc(Cl)c2)CC1	nt	nt	nt	nt	-7%	nt
CCC1(C(=O)OC)NC(c2ccco2)C2C(=O)N(c3ccc(F)cc3)C(=O)C21 (configuration not stated)	-19%	-10%	45µM*	-22%	-1%	29%
COC(=O)CSC1=C(C#N)C(c2cccc(OC)c2)CC(=O)N1 (configuration not stated)	-6%	2%	71µM*	-6%	3%	49%
O=C(COc1ccc(Br)cc1)N1CCC(c2nc3ccccc3o2)CC1	nt	nt	nt	nt	-25%	nt
Cc1cc(C)nc(Nc2ncc(O)n2-c2ccccc2)n1	56µM*	?	107%[59 µM]	-37%	?	15%
O=C(Nc1ccccc1)c1sccc1Oc1ccc([N+](=O)[O-])cc1F	?	-12%	28µM*	25µM*	?	-9%
CCOc1cc(/C=C/C(=O)OCC(=O)NCc2ccco2)cc(Cl)c1OC	?	nt	50µM*	?	-10%	-14%
CN(C1CCOCC1)C1CCN(C(=O)c2cccnc2)CC1	nt	nt	nt	nt	11%	nt
Cc1ccc(-c2cc(C(=O)N3CCN(c4ccccc4O)CC3)c3ccccc3n2)cc1	?	nt	40µM*	-36%	?	-7%
CCOC(=O)c1c(CNCCN(CC)CC)n(C)c2cc(Br)c(OC)cc12	-31%	1%	79µM*	?	?	-5%
O=C1C=C(c2cccc(Cl)c2O)C[C@@H](c2ccc(Cl)cc2)C1	-31%	nt	22%[2.33 µM]	?	11µM*	-11%
